# Reference: PubChem BioAssay (NCATS)
# “And” between values parts separate entries of the source, which are not always exact repeats. Identical values can stand only once. Results filed as inconclusive are left out. Some structures have more than one record in an assay (separate samples or runs), and their calls can disagree. The source made the active and inactive calls. Unless noted, calls come from the whole dose curve.
# Experiments:
# [1] = Cell Viability - BJ (AID 421); conditions: BJ fibroblast viability, qHTS;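 note: potency is the fitted concentration of half-maximal effect; cells exposed to compound for 40 hours at 37 °C before readout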
# Method in brief: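 Luminescent ATP signal (CellTiter-Glo, 20 min at room temperature) served as the read-out of viable BJ cells after 40 hours of compound treatment. Responses were scaled between DMSO and 100 uM tamoxifen, and AC50 values were obtained by Hill modeling.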
# [2] = Cell Viability - Jurkat (AID 426;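 active = dose-dependent loss of cell ATP signal giving a full or clear fitted curve, ranked by lower potency value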;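 note: potency is the fitted concentration of half-maximal effect; cells exposed to compound for 40 hours at 37 °C before ATP read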); conditions: qHTS
# Method in brief: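 Cytotoxicity was scored as loss of cellular ATP, measured by luciferase-based luminescence, in Jurkat clone E6-1 cells after 40 h compound treatment; tamoxifen and doxorubicin served as positive controls.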
# [3] = Cell Viability - Hek293 (AID 427;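 active = compounds whose dose-response curve shows a full or clear partial loss of cell viability, called from curve shape rather than a numeric limit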;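 note: potency is the fitted concentration of half-maximal effect; cells exposed to compound for 40 hours at 37 °C before reading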); conditions: qHTS
# Method in brief: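 Luminescent ATP read-out (CellTiter-Glo, 20 min RT) after 40 hr compound exposure at 37 °C in complete medium. Signal normalized to DMSO (basal) and 100 uM tamoxifen (100% inhibition); concentration-response fitted with the standard Hill equation to give AC50.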
# [4] = Cell Viability - HepG2 (AID 433); conditions: qHTS;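 note: potency is the fitted concentration of half-maximal effect; potency for ATP loss meaning cytotoxicity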
# Method in brief: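 HepG2 cells, 1500 per well, treated 40 hr at 37 °C in complete medium; viability from intracellular ATP by CellTiter-Glo luminescence. Normalized to DMSO and 100 uM tamoxifen; AC50 from Hill fit of qHTS concentration-response.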
# [5] = Cell Viability - MRC5 (AID 434); conditions: MRC5 lung fibroblast viability, qHTS;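 note: potency is the fitted concentration of half-maximal effect; cells exposed to compound for 40 hours at 37 °C; potency reflects cytotoxicity seen as loss of intracellular ATP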
# Method in brief: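 Decrease in intracellular ATP, quantified by luciferase light output, reflects compound toxicity toward MRC5 cells exposed for 40 hr in complete culture medium. Concentration-response curves, scaled between DMSO and 100 uM tamoxifen, gave AC50 values.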
# [6] = Cell Viability - SK-N-SH (AID 435); conditions: SK-N-SH neuroblastoma cell viability qHTS;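 note: potency is the fitted concentration of half-maximal effect; compound exposure lasted 40 h at 37 °C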
# Method in brief: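 SK-N-SH neuroblastoma cells (1500/well) treated 40 h at 37 °C in complete medium; viability read as cellular ATP by CellTiter-Glo luminescence. Normalized to DMSO and 100 uM tamoxifen; AC50 from Hill fits of qHTS concentration-response.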
# [7] = AP1 Signaling Pathway (AID 357; active = well fitted curve in either direction with a large enough effect, not every such curve was filed as active;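 note: ME-180 reporter cells stimulated with EGF at its EC50 level; % is set by controls: 0 for no effect and ±100 for the full control effect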); conditions: ME-180 AP-1-bla reporter, EGF-induced, beta-lactamase ratio, 5 h; at 38 µM (top of the series)
# Method in brief: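 In this screen, ME-180 cells in Opti-MEM with 0.5% dialyzed FBS received EC50 EGF and compound titrations for 5 h. AP-1 reporter beta-lactamase was detected via CCF4 ratio, giving AC50 for positive and negative modulators.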
# [8] = Stat Signaling Pathway (AID 446; active = well fitted curve in either direction with a large enough effect, not every such curve was filed as active;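 note: ME-180 cervical cancer cells given 40 pM IL-6 alongside compound; SIE-controlled beta-lactamase reporter measured as 460/530 nm FRET emission ratio; % is set by controls: 0 for no effect and ±100 for the full control effect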); conditions: ME-180 (cervical carcinoma) SIE beta-lactamase reporter, IL-6 stimulated, 5 h; at 38 µM (top of the series)
# Method in brief: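 Compound effects on IL-6-induced STAT reporter activity were measured in ME-180 cells. After overnight culture, cells were co-treated with 40 pM IL-6 for 5 hrs before beta-lactamase substrate loading at room temperature.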
# [9] = biological target: Cytochrome P450 1A2 (Homo sapiens) (UniProt P05177); assay: p450-cyp1a2 (AID 410); conditions: recombinant CYP1A2, luciferin-ME demethylation, luminescence; series mostly up to 57 µM; note: potency is the fitted concentration of half-maximal effect;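 for activity change, negative = inhibition: -100% = full effect of reference inhibitor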
# Method in brief: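 Read-out is luminescence from luciferin produced by CYP1A2 demethylation of Luciferin-ME (100uM, at Km). Detection reagent stopped the 60 min NADPH-dependent reaction; signals were normalized to 57 uM furafylline.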
# [10] = NFAT Signaling Pathway (AID 444; active = well fitted curve in either direction with a large enough effect, not every such curve was filed as active;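 note: carbachol stimulus at about its EC50 of 1 µM final; % is set by controls: 0 for no effect and ±100 for the full control effect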); conditions: Jurkat NFAT-bla M1, carbachol, beta-lactamase ratio, 5 h; at 38 µM (top of the series)
# Method in brief: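 Jurkat cells carrying an NFAT-driven β-lactamase reporter and co-transfected muscarinic M1 receptor were treated with compound plus carbachol (1 uM final, an EC50 level) for 5 h at 37 °C. CCF4 loading followed for 1 h at RT; 460/530 nm ratio gave %activity.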
# Chain of Cytochrome P450 1A2 (Homo sapiens) (P05177 whole entry, looked up): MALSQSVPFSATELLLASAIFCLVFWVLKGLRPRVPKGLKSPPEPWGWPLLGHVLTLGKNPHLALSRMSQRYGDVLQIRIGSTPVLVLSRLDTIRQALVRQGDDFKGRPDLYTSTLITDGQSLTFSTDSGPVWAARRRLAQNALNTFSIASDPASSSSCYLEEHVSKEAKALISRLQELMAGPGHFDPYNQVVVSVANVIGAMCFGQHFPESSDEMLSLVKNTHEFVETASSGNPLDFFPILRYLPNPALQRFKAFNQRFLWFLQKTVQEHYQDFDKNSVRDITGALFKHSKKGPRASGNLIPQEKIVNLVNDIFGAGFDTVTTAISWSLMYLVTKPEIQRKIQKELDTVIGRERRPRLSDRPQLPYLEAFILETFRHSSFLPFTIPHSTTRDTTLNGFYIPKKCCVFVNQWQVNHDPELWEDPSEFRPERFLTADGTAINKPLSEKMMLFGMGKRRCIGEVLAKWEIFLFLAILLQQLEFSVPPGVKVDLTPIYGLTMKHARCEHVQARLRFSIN
Structure (SMILES),Potency [1],Potency [2],Potency [3],Potency [4],Potency [5],Potency [6],"activity change, negative = inhibition [7]","activity, negative = inhibition [8]",Potency [9],"activity change, negative = inhibition [10]"
CCCCOC(=O)c1ccccc1C(=O)OCc1ccccc1,> 92 µM (inactive),> 92 µM (inactive),> 92 µM (inactive),> 92 µM (inactive),> 92 µM (inactive),> 92 µM (inactive),–,–,–,–
O=C(O)C(Cl)Cl,> 92 µM (inactive),> 92 µM (inactive),> 92 µM (inactive),> 92 µM (inactive),> 92 µM (inactive),> 92 µM (inactive),–,–,–,–
CCCCC(CC)COC(=O)c1ccccc1C(=O)OCC(CC)CCCC (centres undefined),> 92 µM (inactive),> 92 µM (inactive),> 92 µM (inactive),> 92 µM (inactive),> 92 µM (inactive),> 92 µM (inactive),–,–,–,–
CC(=O)[O][Hg][c]1ccccc1,5.56 µM (active),0.47 µM (active),2.24 µM (active),25.1 µM (active),10.9 µM (active),2.17 µM (active),–,–,–,–
OCCCBr,> 92 µM (inactive),> 92 µM (inactive),> 92 µM (inactive),> 92 µM (inactive),> 92 µM (inactive),> 92 µM (inactive),–,–,–,–
Nc1ccc(Cl)cc1,> 92 µM (inactive),> 92 µM (inactive),> 92 µM (inactive),> 92 µM (inactive),> 92 µM (inactive),> 92 µM (inactive),–,–,–,–
O=[N+]([O-])c1cc([N+](=O)[O-])c2ccccc2c1,> 92 µM (inactive),> 92 µM (inactive),> 92 µM (inactive),> 92 µM (inactive),> 92 µM (inactive),> 92 µM (inactive),–,–,–,–
Nc1ccc(Sc2ccc(N)cc2)cc1,> 92 µM (inactive),> 92 µM (inactive),> 92 µM (inactive),> 92 µM (inactive),> 92 µM (inactive),> 92 µM (inactive),–,–,–,–
S=C(NC1CCCCC1)N1CCC(c2cnc[nH]2)CC1,–,–,–,–,–,–,-10.5% (inactive),6.17% (inactive),–,–
Cc1nc(-c2ccc(-c3ccc(C(=O)N4CCc5cc6c(cc54)C4(CCN(C)CC4)CO6)cc3)c(C)c2)no1,–,–,–,–,–,–,–,–,inactive and 39.8 µM (active),–
CC(C)(O)C(=O)Nc1ccc([N+](=O)[O-])c(C(F)(F)F)c1,> 92 µM (inactive),> 92 µM (inactive),> 92 µM (inactive),> 92 µM (inactive),> 92 µM (inactive),> 92 µM (inactive),–,–,–,–
CCOP(=O)(NC(C)C)Oc1ccc(SC)c(C)c1 (centres undefined),> 92 µM (inactive),> 92 µM (inactive),–,> 92 µM (inactive),> 92 µM (inactive),> 92 µM (inactive),–,–,–,–
O=C(O)COc1ccccc1,> 92 µM (inactive),> 92 µM (inactive),> 92 µM (inactive),> 92 µM (inactive),> 92 µM (inactive),> 92 µM (inactive),–,–,–,–
C=CC(=O)NCNC(=O)C=C,> 92 µM (inactive),> 92 µM (inactive),> 92 µM (inactive),> 92 µM (inactive),> 92 µM (inactive),> 92 µM (inactive),–,–,–,–
Cc1c(C(=O)c2cccc3ccccc23)c2cccc3c2n1[C@H](CN1CCOCC1)CO3,–,–,–,–,–,–,–,–,–,-21.8% (inactive)
c1cc2ccc3cccc4ccc(c1)c2c34,> 92 µM (inactive),> 92 µM (inactive),> 92 µM (inactive),> 92 µM (inactive),> 92 µM (inactive),> 92 µM (inactive),–,–,–,–
O=[N+]([O-])c1c(Cl)c(Cl)cc(Cl)c1Cl,> 92 µM (inactive),> 92 µM (inactive),> 92 µM (inactive),> 92 µM (inactive),> 92 µM (inactive),> 92 µM (inactive),–,–,–,–
C1CCC(NC2CCCCC2)CC1,> 92 µM (inactive),> 92 µM (inactive),> 92 µM (inactive),> 92 µM (inactive),> 92 µM (inactive),> 92 µM (inactive),–,–,–,–
COC(C)(C)CCCC(C)C/C=C/C(C)=C/C(=O)OC(C)C (centres undefined),> 92 µM (inactive),> 92 µM (inactive),> 92 µM (inactive),> 92 µM (inactive),> 92 µM (inactive),> 92 µM (inactive),–,–,–,–
